Assay results from PubChem BioAssay (NCI).
The panel holds about 83,000 compounds, 20% with a hit somewhere; the sample as a whole holds those more often.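 Negative percent growth values reflect cell death: -40 means 40% of the cells present at the start died, and -100 means all died.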 Unmarked numbers belong to inactive results. Activity calls are given as the source filed them. The calls were made as follows: active = growth percent below 10; inactive = the rest.

Tests used:
Test in all cases: NCI-60 one-dose screen, 48 h (100 = growth as untreated, 0 = no growth, -100 = all killed)
DU-145 prostate = conditions: 10 µM unless noted
K-562 leukemia = conditions: 10 µM unless noted
MALME-3M melanoma = conditions: 10 µM unless noted
MDA-MB-231 breast = conditions: 10 µM unless noted
SF-268 CNS = conditions: 10 µM unless noted
SF-295 CNS = conditions: 10 µM unless noted
SF-539 CNS = conditions: 10 µM unless noted
UACC-257 melanoma = conditions: 10 µM
M14 melanoma = conditions: 10 µM unless noted
HCT-15 colon = conditions: 10 µM unless noted
HT29 colon = conditions: 10 µM unless noted
SNB-75 CNS = conditions: 10 µM unless noted
SNB-19 CNS = conditions: 10 µM unless noted
U251 CNS = conditions: 10 µM unless noted
PC-3 prostate = conditions: 10 µM unless noted
SK-MEL-5 melanoma = conditions: 10 µM unless noted
UACC-62 melanoma = conditions: 10 µM unless noted
LOX IMVI melanoma = conditions: 10 µM unless noted
SK-MEL-28 melanoma = conditions: 10 µM unless noted
RXF 393 renal = conditions: 10 µM unless noted

Row | SMILES | growth (DU-145 prostate) [%] | growth (K-562 leukemia) | growth (MALME-3M melanoma) | growth (MDA-MB-231 breast) | growth (SF-268 CNS) | growth (SF-295 CNS) | growth (SF-539 CNS) | growth (UACC-257 melanoma) [%] | growth (M14 melanoma) | growth (HCT-15 colon) | growth (HT29 colon) | growth (SNB-75 CNS) | growth (SNB-19 CNS) [%] | growth (U251 CNS) [%] | growth (PC-3 prostate) | growth (SK-MEL-5 melanoma) | growth (UACC-62 melanoma) | growth (LOX IMVI melanoma) | growth (SK-MEL-28 melanoma) | growth (RXF 393 renal)
1 | CC1=CNNc2c3ncnc-3ncn21 | 104 | 101% | 102% | 103% | 103% | 103% | 101% | 109 | 108% | 102% | 104% | 101% | 99.1 | 102 | 99.9% | 99.7% | 98.6% | 106% | 105% | 
2 | COc1ccc(/C=C2\C(=O)N(C(=O)c3csc(NC(C)=O)n3)N=C2C)cc1 | 108 | 95.3% | 90.5% | 105% | 99.1% | 105% | 104% | 89.2 | 98.7% | 103% | 98.9% | 86.5% | 102 | 101 | 98.9% | 107% | 108% | 96% | 110% | 
3 | Cc1ccc2nc(-c3c(N)n[nH]c3CCCO)[nH]c(=O)c2c1 | 121 | 102% | 137% | 99.5% | 104% | 114% | 96.4% |  | 102% | 106% | 104% |  | 106 | 105 | 92.3% | 105% | 100% | 101% | 115% | 167%
4 | c1ccc(CCn2nnc3c(Nc4ccc(N5CCOCC5)cc4)ncnc32)cc1 | 105 | 27.1% | 69.2% | 78.4% | 107% | 94.1% | 82.2% | 68.6 | 44% | 70.7% | 81.3% | 84.8% | 95.7 | 93.3 | 65.1% | 81.8% | 85.8% | 97.4% | 104% | 
5 | Cc1cc(NC(=O)COC(=O)c2sc3cc(F)ccc3c2Cl)no1 | 116 | 111% | 100% | 98.6% | 120% | 112% | 105% |  | 102% | 106% | 114% | 104% | 103 |  | 101% | 110% | 90.2% |  | 121% | 32.6%
6 | COc1ccc(Cl)cc1NC(N)=S | 108 | 104% | 104% | 104% | 99.5% | 106% | 99.8% |  | 105% | 103% | 98.7% |  | 111 | 97.7 | 93% | 104% | 102% | 96.7% | 108% | 112%
7 | CC(=O)Nc1nc(C(=O)N2N=C(C)/C(=C/c3ccc(Cl)cc3)C2=O)cs1 | 103 | 106% | 93.1% | 110% | 96.2% | 98.2% | 107% | 94 | 96.7% | 100% | 108% | 98.3% | 104 | 101 | 98% | 104% | 111% | 101% | 110% | 
8 | O=C(Nc1cccc(C(F)(F)F)c1)Nc1ccc(OCc2nnc(-c3ccccc3)o2)c(F)c1 | 31.9 | 22.1% | 53.7% | 42.9% | 58.7% | 17% | 27.8% | 70 | 40.9% | 26.7% | 43.2% | 19.2% | 46.6 | 29.5 | 5.14% (active) | 56.2% | 41.4% | 46.8% | 62.5% | 
9 | FC(F)(F)c1cccc(-n2nnc3cnc(Nc4ccc(N5CCCCC5)cc4)nc32)c1 | 57.6 | 67.3% | 41.6% | 58.7% | 55.5% | 93.6% | 90.7% | 63.4 | 33.8% | 66.1% | 74.3% | 65.7% | 94.3 | 62.9 | 50.2% | 86.7% | 48.2% | 90% | -0.691% (active) | 
10 | CCCCCCCCCCC/C=C\C[C@H](O)C/C=C1/C(=O)C=C[C@@H]1C/C=C\CCCC(=O)OC | 13.3 | 2.5% (active) | -2.61% (active) | -18.2% (active) | 7.18% (active) | -16% (active) | -46.2% (active) |  | -31.9% (active) | -43% (active) | -22.5% (active) | -4.49% (active) | 18.2 |  | -20% (active) | -85.3% (active) | -39.9% (active) | -92.4% (active) | -20.4% (active) | -72.8% (active)
11 | Cc1ccc2c(c1)ncn2-c1ncnc2c1CC(C)c1ccccc1N2C (centres undefined) | 11.8 | 7.17% (active) | 49.3% | 26.9% | 19.9% | 13.3% | 4.79% (active) |  | 19.7% | 8.43% (active) | 0.836% (active) |  | 37.6 | 12.1 | 20.9% | -49.2% (active) | 21.5% | 20.8% | 44.4% | 72%
12 | CC(=O)Nc1nc(C(=O)N2N=C(C)/C(=C/c3cccs3)C2=O)cs1 | 99.4 | 102% | 86% | 111% | 107% | 106% | 103% | 91.7 | 101% | 93.1% | 96.5% | 92% | 102 | 99.4 | 102% | 109% | 113% | 98% | 111% | 
13 | CC(=O)Nc1nc(C(=O)N2N=C(C)/C(=C/c3ccccc3)C2=O)cs1 | 111 | 98.4% | 96.8% | 113% | 105% | 108% | 97.2% | 104 | 95.2% | 105% | 97.5% | 95.5% | 103 | 104 | 97.7% | 108% | 114% | 98.7% | 121% | 
14 | CCN1C(=S)N(CC)C2Nn3c(s/c(=C4\C(=O)N(C)c5ccccc54)c3=O)=NC21 (centres undefined) | 34.6 | 12.8% | 51% | 42.1% | 53.5% | 47.4% | 6.07% (active) |  | 70.2% | 35.5% | 14.9% | -1.67% (active) | 70.6 | 51.4 | 38.6% | 19.6% | 48.4% | 49.2% | 59.6% | 
15 | CCCCCC/C=C\CCCCCCCCOc1ccc(CCOP(=O)(O)OCC[N+](C)(C)C)cc1 | 98 | 74.8% | 103% | 88.3% | 66.7% | 89.9% | 94.7% |  | 88.1% | 85% | 30.2% | 75.3% | 39.4 | 27.5 | 14.8% | 84.9% | 71.1% | 81.3% | 95.5% | 
16 | COc1ccc(-c2nnc(COc3ccc(NS(=O)(=O)c4ccc(OC)cc4)cc3F)o2)cc1 | 80.8 | 55.8% | 78.6% | 82.7% | 84.6% | 67.8% | 80.5% | 74.9 | 78.2% | 85.1% | 91.1% | 77.4% | 84 | 82.2 | 56.3% | 43.9% | 64.8% | 86.3% | 97% | 
17 | CC(C)(C)c1cc(-c2nc3ccc(N4CCN(CCO)CC4)cc3[nH]2)cc(C(C)(C)C)c1O | 70.5 | -24.2% (active) | -26.4% (active) | 39.2% | 68.3% | 98.2% | 55.3% |  | -40.5% (active) | -14.4% (active) | 4.47% (active) | 67.2% | 74 | 16 | 58.3% | 74% | 26.7% | -35.5% (active) | 61.2% | 
